# Measured values: the supplement of paper PMC10941209
# Tested on: HFF
# Experiment: cell viability relative to DMSO control; higher = less cytotoxic
# Conditions: 1 µM; 72 h
# Protocol: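 Single-dose cytotoxicity screen of the MMV Pandemic Response Box at 1 uM on human foreskin fibroblasts (HFF), 72 h at 37 C. Viability measured by MTT (OD 550 nm) and normalised to the DMSO control (% survival).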
row,SMILES,cell viability
1,O=S(=O)(Nc1ccccc1)c1ccc(NC(=S)Nc2ccccc2)cc1,66.2%
2,O=C(Cc1ccccc1F)Nc1nc2ccccc2[nH]1,69.7%
3,Cc1onc(-c2ccccc2Cl)c1C(=O)N[C@@H]1C(=O)N2[C@@H]1SC(C)(C)[C@@H]2C(=O)O,69%
4,O=P(O)(O)C(CCCc1cccc(Oc2ccccc2)c1)S(=O)(=O)O (stereo not given),74.4%
5,O=c1nc(N2CCN(CC3CCCCC3)CC2)sc2c([N+](=O)[O-])cc(C(F)(F)F)cc12,57.6%
6,Cc1ccc(NC(=O)c2cc(Cl)ccc2O)cc1,65.7%
7,CN(C(=O)C1(c2ccc(Cl)cc2)CCC1)c1ccccc1,63.2%
8,COc1ccc2cc3[n+](cc2c1OCCN(CCn1cncn1)Cc1ccc(F)cc1F)CCc1cc2c(cc1-3)OCO2,61.3%
9,CC(Cc1ccccc1)C(=O)Nc1ccc(Cl)cc1C(=O)O (stereo not given),65%
10,CCc1cc(CCCOc2c(C)cc(-c3noc(C(F)(F)F)n3)cc2C)on1,69.3%
11,COc1cc(C2C3=C(CC(C)(C)CC3=O)Nc3ccccc3N2C(C)=O)ccc1OCc1ccccc1 (stereo not given),67.1%
12,Nc1ccc2oc(=O)ccc2c1I,69.6%
13,COc1cccc(N2CCN(C3=Nc4c(F)cccc4[C@H](CC(=O)O)N3c3cc(C(F)(F)F)ccc3OC)CC2)c1,55.7%
14,NC(=O)c1[nH]c2ccc(S(N)(=O)=O)cc2c1-c1ccccc1,75.8%
15,COc1ccc(C[C@@H](C)[C@@H](C)Cc2ccc(OC)c(OC)c2)cc1OC,65.2%
16,N=C(N)NCCCCC(=O)Nc1cc(C(F)(F)F)cc(NC(=O)c2cc(C(=O)Nc3cc(C(F)(F)F)cc(NC(=O)CCCCNC(=N)N)c3O[C@@H]3CCNC3)ncn2)c1O[C@@H]1CCNC1,57.6%
17,CCNC(=O)Nc1cc2c(-c3ccnc(C)c3)ccc(CNC(=O)OC)c2cn1,62.7%
18,O=C(Nc1cccc(C2=NCCN2)c1)c1ccc(-c2ccc(C(=O)Nc3cccc(C4=NCCN4)c3)cc2)cc1,63.4%
19,O=C(CC1Sc2ncnn2C1=O)Nc1ccc(Br)cc1 (stereo not given),59.7%
20,Clc1cc2nc(C3CCNCC3)n(Cc3ccc(CNCCc4c[nH]cn4)cc3)c2cc1Cl,65.3%

row,SMILES,cell viability
1,CCC(CC)[C@H](NC(C)=O)[C@@H]1[C@H](O)[C@@H](C(=O)O)C[C@H]1NC(=N)N,73.5%
2,Cn1cncc1[C@@](N)(c1ccc(Cl)cc1)c1ccc2c(c1)c(-c1cccc(Cl)c1)cc(=O)n2C,61.1%
3,C=C[C@]1(C)C[C@@H](OC(=O)CS[C@@H]2C[C@H]3CC[C@@H](C2)N3C)[C@]2(C)[C@H](C)CC[C@]3(CCC(=O)[C@H]32)[C@@H](C)[C@@H]1O,72.2%
4,Cc1onc(-c2ccccc2)c1-c1ccc(S(N)(=O)=O)cc1,66.8%
5,CN(C)[C@@H]1C(=O)C(C(N)=O)=C(O)[C@@]2(O)C(=O)C3=C(O)c4c(O)c(NC(=O)CN5CCCC5)cc(F)c4C[C@H]3C[C@@H]12,66%
6,O=S(=O)(Nc1ccc(-n2cccc2)cc1)c1ccc(Cl)c(Cl)c1,64.5%
7,CC1(C)CC(NC(=O)C(=O)Nc2ccc(Cl)cc2)CC(C)(C)N1,69.1%
8,O=C(NCc1ccc2c3c(cccc13)C(=O)N2)c1cccs1,62.2%
9,O=C(NCc1ccccc1Cl)c1cnc2ccccc2n1,71.4%
10,O=C(/C=C\n1cnc(-c2cc(C(F)(F)F)cc(C(F)(F)F)c2)n1)NNc1ccccn1,62%
11,CCCCCCCCCN1C[C@@H](O)[C@H](O)[C@@H](O)[C@@H]1CO,84.2%
12,Nc1nc(O)c(Br)c(-c2cccc(Cl)c2)n1,61.7%
13,Oc1ccc(NCc2ccccc2OCc2ccccc2)cc1,70.1%
14,NS(=O)(=O)c1ccc(NC(=O)NC(c2ccccc2)c2ccccc2)cc1,72.8%
15,Nc1cnn(C2OC(CO)C(O)C2O)c(=O)n1 (stereo not given),63.5%
16,O=C(Cn1cnc2ccccc2c1=O)Nc1ccccc1,62.8%
17,O[C@@](Cn1cnnn1)(c1ccc(F)cc1F)C(F)(F)c1ccc(-c2ccc(OCC(F)(F)F)cc2)cn1,58.9%
18,O=c1cc(Nc2ccc3ccccc3c2)[nH]c(=O)[nH]1,65.6%
19,FC(F)(F)Oc1ccc(Nc2ccc3cccc(Cl)c3n2)cc1,56.3%
20,O=C(CP(=O)(O)O)NCCc1cccc(Oc2ccccc2)c1,65.7%
